RECQ1 inh-1 = RECQ1 (human) helicase inhibition. P46063. RECQ1 DNA unwinding, red fluorescence kinetic read. Potency, µM (titrated, usually from 57.3 µM), for the others: at the top dose activity, negative = inhibition, actives largely listed as inhibitors. actives 0.54% (n = 240,000);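 note: potency is the fitted concentration of half-maximal effect; plate controls were vehicle for no effect and no enzyme for full effect; nearly all actives have a fitted effect of over 30% in size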
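50 nM RECQ1T1 preincubated 15 min with compound in Tris pH 8.0 buffer with MgCl2, DTT, Tween-20 and 2.5 ug/ml poly(dI-dC); started with 200 nM TAMRA/BHQ-2 forked duplex and 2 mM ATP. Unwinding read as fluorescence (525/598 nm), two reads 2 h apart.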
FEN1 inh-1 = human FEN1 inhibition; AID 588795; Potency, µM (top dose mostly 114 µM), for the others: at the top dose activity change, negative = inhibition, usual class: inhibitors; P39748; actives 0.35% (n = 390,000); Recombinant FEN1 flap cleavage, fluorescence, 15 min; note: potency is the fitted concentration of half-maximal effect; % is set by controls: 0 for no effect and ±100 for the full control effect; nearly all actives have a fitted effect of over 65% in size
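Enzyme 10 nM, 15 min RT preincubation with compound; start with substrate 50 nM final; reads at 0 and 15 min; qHTS titration, four-parameter Hill fit.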
PI5P4K alpha inh = inhibitors of human PI5P4K alpha; P48426; PI5P4Kalpha enzyme, ADP-Glo luminescence, 60 min; hits give low values; max response, %; actives 1.2% (n = 330,000); AID 652105; active = max response of -50% or lower; inconclusive = between -30% and -50%; inactive = -30% or higher; note: value at the top dose of about 77 µM; % is set by controls: 0 for no effect and ±100 for the full control effect
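Single end-point luminescence (ADP-Glo) quantified ADP from PI5P4Kalpha turnover; ATP 5 microM final, 1 h at RT, 0.1% CHAPS and 0.28 mM EGTA in HEPES pH 7.4.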
BLM helicase inh = Bloom syndrome helicase (human) inhibition; AID 2528; Potency, µM (highest dose often 56.1 µM), for the others: at the highest dose activity change, negative = inhibition, usual class: inhibitors; actives 0.2% (n = 350,000); recombinant BLM DNA unwinding, fluorescence dequenching;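 note: potency is the fitted concentration of half-maximal effect; plate controls were vehicle for no effect and no enzyme for full effect; nearly all actives have a fitted effect of over 35% in size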
GCN5L2 inh-1 = GCN5L2 (KAT2A) acetyltransferase inhibition; GCN5L2 HAT assay, ThioGlo1 CoA-SH fluorescence; Potency, µM (highest dose often 58.9 µM), inactives show top-dose activity change, negative = inhibition, hits mostly inhibitors; actives 0.21% (n = 390,000); AID 504327; note: potency is the fitted concentration of half-maximal effect; % is set by controls: 0 for no effect and ±100 for the full control effect
Target sequence (Q92830 whole entry, looked up): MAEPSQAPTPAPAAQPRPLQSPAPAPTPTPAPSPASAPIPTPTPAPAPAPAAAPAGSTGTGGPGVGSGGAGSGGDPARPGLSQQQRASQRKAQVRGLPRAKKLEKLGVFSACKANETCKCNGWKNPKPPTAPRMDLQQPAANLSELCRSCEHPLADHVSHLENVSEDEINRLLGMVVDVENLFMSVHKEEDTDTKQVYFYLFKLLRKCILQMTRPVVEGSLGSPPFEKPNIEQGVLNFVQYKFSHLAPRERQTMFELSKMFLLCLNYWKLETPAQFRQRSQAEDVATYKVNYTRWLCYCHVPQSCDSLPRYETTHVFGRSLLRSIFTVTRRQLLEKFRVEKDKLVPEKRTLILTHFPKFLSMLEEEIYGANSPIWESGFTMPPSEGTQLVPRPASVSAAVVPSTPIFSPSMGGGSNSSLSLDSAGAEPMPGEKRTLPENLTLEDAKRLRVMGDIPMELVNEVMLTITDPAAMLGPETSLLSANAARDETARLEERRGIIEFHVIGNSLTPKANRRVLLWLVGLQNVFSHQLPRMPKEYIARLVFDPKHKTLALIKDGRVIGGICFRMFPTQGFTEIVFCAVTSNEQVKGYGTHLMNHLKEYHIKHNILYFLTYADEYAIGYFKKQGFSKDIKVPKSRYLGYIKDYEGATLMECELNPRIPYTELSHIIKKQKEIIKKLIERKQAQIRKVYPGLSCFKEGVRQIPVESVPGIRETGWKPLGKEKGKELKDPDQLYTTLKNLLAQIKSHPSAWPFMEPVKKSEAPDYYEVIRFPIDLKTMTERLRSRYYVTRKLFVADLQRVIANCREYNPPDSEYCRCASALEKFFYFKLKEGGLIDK
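qHTS, 1536-well. 20nM enzyme, pH 7.5 HEPES/EDTA/Tween-20 buffer; 15 min compound preinc., RT. Start: 75uM H3(1-25), 70uM AcCoA, 50uM ThioGlo1. Read Ex340/Em540 at t=0 (autofluorescence flag) and t=20 min.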
APE1 inh = inhibitors of human APE1 endonuclease. P27695. recombinant APE1, TAMRA/BHQ-2 abasic DNA cleavage fluorescence. Potency, µM (top dose mostly 65.8 µM), for inactives: top-dose activity change, negative = inhibition, usual class: inhibitors. actives 0.35% (n = 350,000). AID 2517;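 note: potency is the fitted concentration of half-maximal effect; plate controls were vehicle for no effect and reference inhibitor for full effect; nearly all actives have a fitted effect of over 55% in size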
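Activity was derived from the fluorescence gain between first and third kinetic reads (60 s intervals, ex 525/em 598 nm) after 50 nM THF-abasic TAMRA/BHQ-2 duplex was added to 0.75 nM APE1 preincubated 15 min with compound.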
RECQ1 inh conf = confirmation of human RECQ1 helicase inhibitors; Potency, µM (titrated, usually from 229 µM), for inactives: top-dose activity change, negative = inhibition, hits mostly inhibitors; RECQ1 helicase DNA unwinding, fluorescence; shares compounds with RECQ1 inh-1; actives 28% (n = 610); note: potency is the fitted concentration of half-maximal effect; % is set by controls: 0 for no effect and ±100 for the full control effect; nearly all actives have a fitted effect of over 45% in size
ADP FP counter = counter-screen for RECQ1 inhibitors: ADP displacement | shares compounds with RECQ1 inh-1 | ADP fluorescence polarization displacement counterscreen | AID 2711 | Potency, µM (series often up to 228 µM), without a hit: at the highest dose activity change, negative = inhibition, most hits filed as inhibitors | actives 27% (n = 530); note: potency is the fitted concentration of half-maximal effect; % is set by controls: 0 for no effect and ±100 for the full control effect; nearly all actives have a fitted effect of over 45% in size
RECQ1 inh-2 = blocks human RECQ1 DNA unwinding | shares compounds with RECQ1 inh-1 | recombinant RECQ1 DNA unwinding, red fluorescence | Potency, µM (highest dose often 119 µM), for the others: at the highest dose activity, negative = inhibition, hits mostly inhibitors | actives 15% (n = 1,100); note: potency is the fitted concentration of half-maximal effect; % is set by controls: 0 for no effect and ±100 for the full control effect; nearly all actives have a fitted effect of over 50% in size
GCN5L2 inh-2 = human KAT2A HAT inhibition, hit confirmation. AID 588347. actives 70% (n = 140). shares compounds with GCN5L2 inh-1. Potency, µM, actives largely listed as inhibitors. GCN5L2 HAT, ThioGlo1 CoA fluorescence, 20 min
FEN1 inh-2 = FEN1 inhibition, cherry-pick retest; shares compounds with FEN1 inh-1; actives 79% (n = 880); Potency, µM, hits mostly inhibitors; AID 720498; FEN1 flap cleavage, TAMRA/BHQ2 fluorogenic DNA substrate; note: potency is the fitted concentration of half-maximal effect; nearly all actives have a fitted effect of over 60% in size
ADP-Glo interf = counter-screen for PI5P4K inhibitors: ADP-Glo detection interference, no enzyme; AID 743285; 1,100 tested, under 10 active; Potency, µM (titrated, usually from 76.9 µM), inactives show top-dose activity change, negative = inhibition, actives largely listed as inhibitors; shares compounds with PI5P4K alpha inh; ADP-Glo detection counter-screen, luciferase luminescence, no enzyme
* = called active by the depositor; i = inactive; ? = inconclusive; nt = not tested or not shown; [ ] = remark or other dose. Only some compounds are listed: those with a hit (about 1.5% of all), similar ones and a draw of the others. Unless noted, calls come from the whole dose curve; as a rule, active = well fitted curve in the direction sought with a large enough effect; inconclusive = small, poorly fitted or top-dose-only effect, or another doubt; inactive = no such curve, though single readings can be large; an effect the other way counts as inactive or inconclusive.

SMILES | RECQ1 inh-1 | FEN1 inh-1 | PI5P4K alpha inh | BLM helicase inh | GCN5L2 inh-1 | APE1 inh | RECQ1 inh-2 | ADP-Glo interf | others
OCCN(CCO)c1ccc(/C=C/c2ccnc3ccccc23)cc1 | nt | -18% | nt | nt | nt | nt | nt | nt
Nc1nc(Nc2ccc(Cl)cc2)nc(NCc2ccco2)c1[N+](=O)[O-] | 16µM* | -2% | -54* | ? | -3% | 16% | 79µM* | -2% | RECQ1 inh conf=32µM*;ADP FP counter=10%[91.9 µM]
Nc1nc(Nc2cccc(Cl)c2)nc(NCc2ccco2)c1[N+](=O)[O-] | ? | -8% | -54* | ? | 2% | -1% | 79µM* | -2%
Cc1ccc(CN2CCOCCS2(=O)=O)cc1 | nt | 13% | nt | nt | nt | nt | nt | nt
CC(C)NS(=O)(=O)c1cc(C(F)(F)F)ccc1/C=C/C(=O)O | nt | 6% | nt | nt | nt | nt | nt | nt
COc1ccc(S(=O)(=O)Nc2ccccc2C(=O)Nc2nc(-c3ccc(F)cc3)cs2)cc1OC | ? | ? | -9 | -8% | -29% | -6% | ? | nt
O=C(NC1CCC(O)CC1)c1cc(-c2ccco2)nc2ccccc12 (stereo not drawn) | 22µM* | -24% | -67* | -25% | -23% | ? | ? | -6%
Cc1csc(N/N=C/c2ccc(O)c([N+](=O)[O-])c2)n1 | 14µM* | 79µM* | -75* | ? | -10%[0.501 µM] | ? | nt | nt | RECQ1 inh conf=3%[114 µM];ADP FP counter=?;FEN1 inh-2=67*
CCCCC1=CC2=C(c3ccco3)C(=O)C(C)(OC(=O)c3ccc(OC)cc3)C(=O)C2=CN1Cc1ccccc1 (stereo not drawn) | ? | -8% | -71* | -3%[12.4 µM] | -19% | 7%[12.4 µM] | -9% | -2%
Nc1ncc(O)c(N)n1 | -14% | nt | nt | 7% | 49% | -3% | nt | nt
C=CCc1cccc2cc(C(=O)Nc3ccccc3C(=O)O)c(=O)oc12 | -3% | -6% | -61* | -8% | ? | -1% | nt | nt | GCN5L2 inh-2=?
CCn1c(C)cc(/C=C2\NC(=O)N(CC(=O)Nc3ccc(F)cc3)C2=O)c1C | 3% | -2% | 6 | -4% | -9% | 31% | nt | nt
CCCCCn1c(NC(=O)c2ccco2)c(S(=O)(=O)c2ccc(C)cc2)c2nc3ccccc3nc21 | 6% | -10% | nt | ? | -28% | -9% | nt | nt

Screening results as filed in PubChem BioAssay.
